# Most compounds without a hit are left out; they make up all but 2.8% or so of the library.
# PvdQ acylase = P. aeruginosa PvdQ acylase inhibition; purified PvdQ acylase, fluorescence plate reader; inhibition, % at 10 µM; actives 0.063% (n = 340,000); in the data active = inhibition above about 30%, passing the limit was not always enough;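 note: 0% = vehicle neutral wells and 100% = reference inhibitor wells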
# SIRT5 inh = inhibitors of human sirtuin-5 desuccinylase | actives 1.1% (n = 330,000) | Q9NXA8 | Purified SirT5, succinyl-peptide AMC, trypsin-coupled fluorescence | inhibition, % at 15 µM; in the data active = inhibition above about 15%
# Target sequence (Q9NXA8 whole entry, looked up): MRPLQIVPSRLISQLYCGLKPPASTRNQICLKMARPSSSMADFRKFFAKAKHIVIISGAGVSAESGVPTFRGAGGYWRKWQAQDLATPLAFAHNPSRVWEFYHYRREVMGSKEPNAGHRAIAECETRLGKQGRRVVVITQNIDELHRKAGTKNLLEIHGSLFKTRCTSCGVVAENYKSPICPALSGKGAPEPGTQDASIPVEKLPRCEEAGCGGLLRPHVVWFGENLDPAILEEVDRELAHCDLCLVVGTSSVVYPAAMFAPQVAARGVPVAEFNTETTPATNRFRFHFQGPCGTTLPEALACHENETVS
# PglD inh = inhibitors of Campylobacter jejuni PglD acetyltransferase; purified PglD enzyme, DTNB colorimetric CoA detection; actives 0.098% (n = 360,000); AID 602405; inhibition, % at 12.5 µM; in the data active = inhibition above about 16%, passing the limit was not always enough
# dFosB act-1 = enhances mouse delta FosB homodimer DNA binding | actives 0.99% (n = 340,000) | activation, % at 25 µM | P13346 | AID 493131 | purified delta FosB, TAMRA-CDK5 oligo fluorescence polarization; percent of positive-control signal above neutral wells;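 active = mean activation above about 17%, with every replicate also reaching it, limit read from the data, passing the limit was not always enough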
# CDK5 p35 inh = CDK5/p35 (human) kinase inhibition. Q00535+Q15078. Recombinant CDK5/p35, ADP-Glo luminescence, 60 min. inhibition, % at 10 µM. actives 0.01% (n = 330,000). AID 488839;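 active = highest replicate inhibition of at least 50% and at least 75% of replicates reaching 50%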;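 note: plate controls were DMSO neutral control for no effect and GW8510 at 10 µM for full effect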
# FGF22 binding = binders of recombinant human FGF22 by thermal shift; Q9HCT0; SYPRO orange fluorescence; percent of sucrose octasulfate shift, DMSO zero; activity (Tm shift, normalised), % at 9.99 µM; actives 1.5% (n = 340,000);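 active = mean Tm shift, scaled 0 neutral to 100 positive control, at about 1.3% or above, every replicate too, limit read from the data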
# Target sequence (Q9HCT0 whole entry, looked up): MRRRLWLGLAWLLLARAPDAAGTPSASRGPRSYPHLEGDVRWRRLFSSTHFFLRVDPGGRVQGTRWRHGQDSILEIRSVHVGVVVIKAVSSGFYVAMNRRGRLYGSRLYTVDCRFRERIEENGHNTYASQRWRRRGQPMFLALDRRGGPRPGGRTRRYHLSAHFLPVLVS
# dFosB act-2 = enhances mouse delta FosB homodimer binding to DNA | shares compounds with dFosB act-1 | purified delta FosB, TAMRA-CDK5 oligo fluorescence polarization; normalised: neutral wells 0, positive control 100 | activation, % at 24.9 µM | 2,400 tested, under 10 active;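 active = highest replicate activation at or above 34% and every replicate reaching that threshold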;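 note: higher polarization means more probe DNA bound by delta FosB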
# Numbers without * were called inactive; ? = inconclusive; · = not tested or not shown.
SMILES,PvdQ acylase,SIRT5 inh,PglD inh,dFosB act-1,CDK5 p35 inh,FGF22 binding,dFosB act-2
O=C(Nc1ccccc1)N1C[C@H]2[C@@H](c3ccccc31)[C@@H](CO)N2Cc1ccccc1Cl,·,4,1,·,·,0,·
O=C1Nc2ccccc2O/C1=C\c1c(F)cccc1Cl,5,-6,-6,25*,0,0,1
C[C@@H]1CN([C@H](C)CO)C(=O)c2cc(NS(=O)(=O)c3cn(C)cn3)ccc2O[C@@H](C)CCCCO[C@@H]1CN(C)CC1CCCCC1,·,-2,-3,·,·,0,·
COc1ccc(S(=O)(=O)N(C)C[C@@H]2Oc3cc(C#CC4CCCCC4)ccc3S(=O)(=O)N([C@@H](C)CO)C[C@@H]2C)cc1,·,1,-5,·,·,0,·
O=C(Nc1ccc2c(c1)[C@H]1C[C@@H](CC(=O)N3CCOCC3)O[C@H](CO)[C@H]1O2)c1cccnc1,·,-5,1,·,·,0,·
CC1CC(C)CN(S(=O)(=O)c2ccc3c(c2)oc(=O)n3CC(=O)N(C)Cc2ccccc2)C1 (configuration not stated),-12,·,-2,47*,-1,0,0
Nc1cc(S(=O)(=O)Nc2ccc(Br)cc2)ccc1Cl,-7,0,·,-15,0,0,·
O=C(Nc1ccc(NC(=O)c2ccco2)cc1)c1ccc2c(c1)OCO2,-4,·,8,-6,-1,·,·
C[C@@H]1CN([C@H](C)CO)S(=O)(=O)c2ccc(/C=C/c3ccccc3)cc2O[C@H]1CN(C)Cc1ccc(C(=O)O)cc1,·,?,5,·,·,0,·
COc1cc(NC(=O)c2ccco2)c(C(=O)OCC(=O)c2c[nH]c3ccccc23)cc1OC,-7,·,4,39*,0,·,7
COc1ccc(C(=O)N[C@H](C(=O)Nc2ccc(S(=O)(=O)N3CCOCC3)cc2)C(C)C)cc1,-13,·,·,-10,-1,0,·
CN1CCN(S(=O)(=O)c2ccc(Sc3nc4ccccc4[nH]3)c3nsnc23)CC1,-12,·,-2,40*,0,·,-8
COc1ccc(-c2ccc([C@H]3[C@@H](C#N)N(C(=O)NC4CCCC4)[C@@H]3CO)cc2)cc1,·,0,-2,·,·,0,·
COC(=O)Cc1ccc(NC(=O)c2ccc(NC(=O)c3ccco3)cc2)cc1,-5,-1,·,34*,3,0,3
O=C(NCC[C@H]1CC[C@H](NS(=O)(=O)c2ccc(Cl)cc2)[C@@H](CO)O1)c1ccccc1F,·,0,0,·,·,0,·
O=C(Nc1ccc(CN2CCOCC2)cc1)c1ccc(-c2cccc([N+](=O)[O-])c2)o1,-11,-2,-4,17*,2,0,1
CN1C[C@@H]2[C@H](c3ccccc31)[C@H](CO)N2C(=O)Nc1cccc(F)c1,·,0,2,·,·,0,·
COc1ccc(Cl)cc1C(=O)NC(=S)Nc1cc(-c2nc3ccccc3[nH]2)ccc1C,-1,·,-3,36*,0,·,2
O=C(COc1ccccc1)Nc1nc2cc3c(cc2s1)OCO3,-5,-2,-2,28*,2,0,1
COc1cccc(CC(=O)n2nc(N)c3cc4ccc(OC)cc4nc32)c1,-12,2,3,32*,1,0,5
CN(CC(=O)Nc1ccc(Cl)c(C(F)(F)F)c1)C(=O)CCc1nc2ccccc2c(=O)[nH]1,-14,-6,5,52*,-2,0,4
Cc1ccccc1-c1nsc(SCC(=O)Nc2ccc3c(c2)OCO3)n1,-7,·,·,-10,-2,·,·
O=C(c1cccnc1)N1CC[C@@H]2[C@H](CO)Nc3ccc(C#Cc4cccnc4)cc3[C@@H]21,·,-14,4,·,·,-1,·
CC(C)CCN1CCN(Cc2nc3ccccc3s2)CC1CCO (configuration not stated),-1,-1,-2,-8,0,0,·
CCC(=O)N1[C@H](CO)[C@H](c2ccc(-c3ccc(F)cc3)cc2)[C@@H]1CNC(C)=O,·,·,2,·,·,·,·
SMILES,PvdQ acylase,SIRT5 inh,PglD inh,dFosB act-1,CDK5 p35 inh,FGF22 binding,dFosB act-2
CN1/C(=C\C(=O)CSc2nnc(NCc3ccccc3)s2)C(C)(C)c2ccccc21,-15,·,-4,23*,1,·,5
Cc1ccc(Cc2c(-c3ccc(F)cc3)nc3ccc(Cl)cn23)cc1,·,-5,-6,·,·,0,·
O=C(Nc1ccc(NC(=O)c2cc3ccccc3o2)cc1)c1ccc2c(c1)OCCO2,-2,3,·,42*,2,0,-1
CCC(=O)N1[C@@H](CO)[C@@H](c2ccc(-c3ccc(C#N)cc3)cc2)C12CN(C(C)=O)C2,·,-4,·,·,·,0,·
Clc1ccc(-c2nnc(NCc3ccccc3)c3ccccc23)cc1,-11,·,2,18*,0,·,6
COc1ccc2c3c(n(C)c2c1)[C@H](CO)N(C(=O)c1ccncc1)CC31CN(CC2CC2)C1,·,-5,·,·,·,0,·
COc1ccc(CNC(=O)CCC(=O)N2CCN(S(=O)(=O)c3ccc(Cl)cc3)CC2)cc1,6,0,·,1,1,0,·
COc1ccc(C(=O)Nc2cccc(-c3cc4ccccc4oc3=O)c2)cc1[N+](=O)[O-],6,·,·,52*,-1,·,5
C[C@@H]1CN([C@H](C)CO)C(=O)c2cc(N(C)C)ccc2O[C@@H](C)CCCCO[C@@H]1CN(C)C(=O)Nc1cccc2ccccc12,·,8,3,·,·,-1,·
CCOC(=O)c1c(NC(=O)COC(=O)Cn2c(C)nc3ccccc32)sc2c1CCCC2,-10,·,0,39*,·,·,-9
O=c1c2ccccc2[nH]c(=S)n1Cc1ccc2c(c1)OCO2,-15,0,-5,21*,-1,0,4
Cc1cccc(NC(=O)c2cc(S(=O)(=O)N3CCc4ccccc43)cn2C)c1C,3,-2,-4,40*,1,0,-1
CCC(=O)N1CC2(C1)CN(Cc1cccc(F)c1)[C@@H](CO)c1c2c2ccc(OC)cc2n1C,·,4,·,·,·,·,·
NCCCCc1ccc2ccc3cccc4ccc1c2c34,-16,-4,0,32*,1,0,1
C#CCOCCOCCOCCNc1nc(N2CCN(C(=O)[C@H]([C@@H](C)CC)n3cc([C@@H](N)CC(C)C)nn3)CC2)nc(N2CCN(C(=O)[C@H](Cc3ccc(O)cc3)n3cc([C@@H](N)CC(C)C)nn3)CC2)n1,·,3,·,·,·,0,·
COc1cccc(C(=O)Nc2nnc(-c3ccc(Cl)cc3)o2)c1,-12,·,5,23*,0,0,-2
O=S(=O)(N[C@@H]1CC[C@H](CCn2cc(-c3cccc(F)c3)nn2)O[C@@H]1CO)c1ccc(Cl)cc1,·,1,-1,·,·,0,·
COc1cc2ccccc2cc1C(=O)N(CCN(C)C)c1nc2ccc(Br)cc2s1,2,0,-2,44*,-1,0,5
C[C@H](CO)N1C[C@H](C)[C@H](CN(C)Cc2ccc(C(F)(F)F)cc2)OCCCC[C@H](C)Oc2ccc(NS(=O)(=O)c3ccccc3)cc2C1=O,·,15,-6,·,·,·,·
COc1ccc(Cn2nnnc2C(c2cc3cccc(C)c3[nH]c2=O)N2CCN(C)CC2)cc1 (configuration not stated),2,-2,·,-13,-1,0,·

# High-throughput results: PubChem, Broad Institute
